In the library only some 1.7% were active in any assay of this set; here they are far more common.
beta cell repl: MIN6 beta-cell proliferation induction; MIN6 cells proliferation, ATPlite luminescence, 48 h; cells starved in 0.2% serum; 100% = growth in 10% serum; proliferation, % at 10 µM; 330,000 compounds, 0.29% hits;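 active = compounds whose signal lies at least 3.5 SD above the mean of all wells on their plate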
CHT PAM: allosterically activates the human high affinity choline transporter | Q9GZV3 | 310,000 compounds, 0.49% hits | B-score at 10 µM | CHT-expressing cells, membrane potential dye, choline EC20; active compounds read high; LV-AA mutant CHT in HEK293 cells;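 active = initial fluorescence not abnormally high and integrated response B-score, plate-corrected, over 3 SD above library mean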
Target sequence (Q9GZV3 whole entry, looked up): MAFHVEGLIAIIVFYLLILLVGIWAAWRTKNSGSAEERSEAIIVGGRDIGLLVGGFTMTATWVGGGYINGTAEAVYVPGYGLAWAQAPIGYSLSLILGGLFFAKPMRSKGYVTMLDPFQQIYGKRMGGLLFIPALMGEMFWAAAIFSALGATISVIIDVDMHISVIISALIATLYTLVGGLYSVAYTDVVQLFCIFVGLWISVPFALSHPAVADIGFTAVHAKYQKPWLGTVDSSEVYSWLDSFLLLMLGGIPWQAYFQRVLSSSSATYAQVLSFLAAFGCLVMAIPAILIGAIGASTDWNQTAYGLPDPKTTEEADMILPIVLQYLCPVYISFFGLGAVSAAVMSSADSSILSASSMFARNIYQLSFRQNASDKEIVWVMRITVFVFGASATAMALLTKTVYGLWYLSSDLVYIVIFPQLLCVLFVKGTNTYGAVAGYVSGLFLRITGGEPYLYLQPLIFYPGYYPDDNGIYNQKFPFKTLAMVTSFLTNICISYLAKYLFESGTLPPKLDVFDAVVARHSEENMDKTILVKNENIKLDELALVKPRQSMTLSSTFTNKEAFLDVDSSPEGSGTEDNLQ
CHT inh: inhibits the human high affinity choline transporter; Q9GZV3; CHT-expressing cells, membrane potential dye, choline response; active compounds read low; B-score at 10 µM; 310,000 compounds, 0.86% hits;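 active = B-score over 3 SD under the library average, and starting fluorescence ratio not unusually high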;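 also: choline stimulus applied at its EC90 after an EC20 pre-addition; B-score computed on integrated fluorescence ratio after choline addition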
H9c2 TAG inh: reduces triacylglycerol accumulation in H9c2 cells | inhibition, % at 12.5 µM | Nile Red lipid (TAG) fluorescence; cells loaded with 200 µM oleic acid | 230,000 compounds, 0.66% hits;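 active = pattern-corrected inhibition of lipid staining of at least 50% with the nuclear-stain viability signal not falling by more than 50%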
CHT block conf: human CHT inhibition, confirmatory screen; shares compounds with CHT inh; CHT-expressing cells, choline membrane potential dye; LV-to-AA substituted CHT, HEK293 cells; CHT activity remaining % of control (active compounds read low), % at 10 µM; 2,400 compounds, 70% hits; AID 493221;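 active = choline transporter activity left, mean of duplicates at 10 µM, below buffer-only control mean minus 3 SD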;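 also: depolarization triggered by choline at its EC90 following an EC20 pre-addition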
HEK293 CHT ctr: counter-screen for CHT inhibitors: effect in parental HEK293 cells; shares compounds with CHT inh; membrane potential dye, choline response; active = decrease or increase beyond buffer ±3SD; membrane potential ratio readout (active if shifted either direction beyond buffer ±3SD; no single direction) at 10 µM; 2,400 compounds, 4% hits; AID 493222;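 also: parental cells lack the transporter so any hit is non-specific; ratio is peak minus trough fluorescence over baseline after EC90 choline challenge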
Hits are given with their value.

What do the screens show for `COc1cc2c(cc1OC)C(c1ccccc1)N(C(=O)c1ccccc1)CC2` (centres undefined)?
beta cell repl: inactive; CHT PAM: inactive; CHT inh: inactive; H9c2 TAG inh: inactive

How did O=C(CSc1nnc(-c2ccc(O)cc2)n1Cc1ccco1)N1CCc2ccccc2C1 do in these assays?
beta cell repl: inactive; CHT PAM: inactive; CHT inh: -5.85; H9c2 TAG inh: inactive; CHT block conf: inactive; HEK293 CHT ctr: inactive

What do the screens show for `Cc1ccc(C(=O)NCC(=O)NCCCc2ccccc2)cc1`?
beta cell repl: inactive; CHT PAM: inactive; CHT inh: -5; CHT block conf: 57%; HEK293 CHT ctr: inactive

Results for CC1CCN(CCNC(=O)C2CCCN(S(=O)(=O)c3cccc4nsnc34)C2)CC1 (centres undefined) ?
beta cell repl: inactive; CHT PAM: inactive; CHT inh: -8.1; CHT block conf: 18%; HEK293 CHT ctr: inactive

What do the screens show for `O=C(Nc1cccc2c1C(=O)NC2=O)c1ccccc1[N+](=O)[O-]`?
beta cell repl: inactive; CHT PAM: inactive; CHT inh: inactive; H9c2 TAG inh: inactive

What do the screens show for `Cc1cc(/C=N/NC(=O)c2ccncc2)c(C)n1-c1ccccc1`?
beta cell repl: inactive; CHT PAM: inactive; CHT inh: -6.79; H9c2 TAG inh: inactive; CHT block conf: 30.0%; HEK293 CHT ctr: inactive

How did Cc1cc2nc(-c3ccc(=O)[nH]c3)n(C)c2cc1C do in these assays?
CHT PAM: inactive; CHT inh: inactive

How did Cc1cc(=O)[nH]c(SCCOc2ccc(OC(C)C)cc2)n1 do in these assays?
beta cell repl: inactive; CHT PAM: inactive; CHT inh: -5; H9c2 TAG inh: inactive; CHT block conf: inactive; HEK293 CHT ctr: inactive

How did O=C(CSc1nnc(-c2ccncc2)n1Cc1ccco1)c1ccc(Cl)cc1 do in these assays?
beta cell repl: inactive; CHT PAM: inactive; CHT inh: -5.83; CHT block conf: 70.5%; HEK293 CHT ctr: inactive

What do the screens show for `O=C(CN1CCC(NC(=O)c2ccccc2F)CC1)Nc1ccc2c(c1)OCCO2`?
beta cell repl: inactive; CHT PAM: inactive; CHT inh: -5.02; CHT block conf: inactive; HEK293 CHT ctr: inactive

Results for Cc1nc2ccc(Cl)cc2c(-c2ccccc2)c1C(=O)N(C)C ?
beta cell repl: inactive; CHT PAM: inactive; CHT inh: inactive

What do the screens show for `CCOC(=O)C1CCN(Cc2c(O)c3ccccc3oc2=O)CC1`?
beta cell repl: inactive; CHT PAM: inactive; CHT inh: -5.9; H9c2 TAG inh: inactive; CHT block conf: 65.1%; HEK293 CHT ctr: inactive

What do the screens show for `COc1ccc2sc(-c3ccccc3OC)c(-c3ccc(OCCN4CCOCC4)cc3)c2c1`?
H9c2 TAG inh: inactive

Results for CC1CCN(C(=O)CCC(=O)Nc2nnc(C3CCCCC3)s2)CC1 ?
beta cell repl: inactive; CHT PAM: inactive; CHT inh: inactive

What do the screens show for `Cc1cc(OC(=O)Nc2ccccc2)ccc1Cl`?
H9c2 TAG inh: inactive

How did CCc1ccc(NC(=O)CSC2=C(C#N)C(c3ccco3)C3=C(CCCC3=O)N2)cc1 (centres undefined) do in these assays?
beta cell repl: inactive; CHT PAM: inactive; CHT inh: inactive; H9c2 TAG inh: inactive

Results for Fc1ccc(CSc2nc3ncccc3[nH]2)cc1 ?
beta cell repl: inactive; CHT PAM: inactive; CHT inh: -6; H9c2 TAG inh: inactive; CHT block conf: inactive; HEK293 CHT ctr: inactive

How did Brc1ccc(C2=CSC3=NCCN23)cc1 do in these assays?
beta cell repl: inactive; CHT PAM: inactive; CHT inh: inactive; H9c2 TAG inh: inactive

What do the screens show for `Cc1cccc(N2CCN(C(=O)c3ccc(CNc4c(N5CCC(C)CC5)c(=O)c4=O)cc3)CC2C)c1` (centres undefined)?
beta cell repl: inactive; CHT PAM: inactive; CHT inh: -5.4; H9c2 TAG inh: inactive; CHT block conf: 70%; HEK293 CHT ctr: inactive

What do the screens show for `O=C(Nc1ccccc1F)C1CCCN1S(=O)(=O)c1cccc2nsnc12` (centres undefined)?
beta cell repl: inactive; CHT PAM: inactive; CHT inh: inactive

Results for Cc1ccc(Cl)cc1N1CCN(C(=O)Cc2ccc(-n3c(=O)[nH]c4ccsc4c3=O)cc2)CC1 ?
beta cell repl: inactive; CHT PAM: inactive; CHT inh: inactive

Results for CC(/C=N/NC(=O)c1cc(-c2ccncc2)nc2ccccc12)=C\c1ccco1 ?
beta cell repl: inactive; CHT PAM: inactive; CHT inh: -7.5; CHT block conf: 40.4%; HEK293 CHT ctr: inactive

How did COCc1cc(CNC(=O)C2CCC(=O)N(Cc3ccccc3F)C2)[nH]n1 (centres undefined) do in these assays?
beta cell repl: inactive; CHT PAM: inactive; CHT inh: inactive; H9c2 TAG inh: inactive

What do the screens show for `OC1CCCN(c2c3c(nc4cc(-c5cccc(F)c5)nn24)CCCC3)C1` (centres undefined)?
beta cell repl: inactive; CHT PAM: inactive; CHT inh: -5.2; H9c2 TAG inh: inactive; CHT block conf: inactive; HEK293 CHT ctr: inactive

How did CCOc1ccccc1N1CC(C(=O)N(CC)CC(=O)Nc2ccc3c(c2)OCCO3)CC1=O (centres undefined) do in these assays?
beta cell repl: inactive; CHT PAM: inactive; CHT inh: inactive; H9c2 TAG inh: inactive

What do the screens show for `CCOc1cc(C)c(Cl)cc1S(=O)(=O)NCc1ccco1`?
beta cell repl: inactive; CHT PAM: inactive; CHT inh: inactive; H9c2 TAG inh: inactive

Results for CN(C)c1ccc(/C=C(/NC(=O)c2ccccc2Cl)C(=O)NCCN2CCOCC2)cc1 ?
beta cell repl: inactive; CHT PAM: inactive; CHT inh: inactive

How did CN(C(=O)c1cc(-c2cccs2)nn1-c1ccccc1)C1CCS(=O)(=O)C1 (centres undefined) do in these assays?
H9c2 TAG inh: inactive

What do the screens show for `CC(C)C1C(=O)N(Cc2cn(CCC3OCCCO3)nn2)CCS(=O)(=O)N1Cc1ccc(-c2ccc(Cl)nc2)cc1` (centres undefined)?
H9c2 TAG inh: inactive

What do the screens show for `O=C(CCc1ccccc1)NNC(=S)NC(=O)c1ccc(Cl)cc1`?
beta cell repl: inactive; CHT PAM: inactive; CHT inh: -5.7; CHT block conf: 70%; HEK293 CHT ctr: inactive

What do the screens show for `C=CCN1C(=O)C(CC(=O)NCC)SC1=Nc1ccccc1CC` (centres undefined)?
beta cell repl: inactive; CHT PAM: inactive; CHT inh: inactive

How did CC1CCCC(NC(=O)c2ccc(CNc3c(N4CCCC4)c(=O)c3=O)cc2)C1C (centres undefined) do in these assays?
beta cell repl: inactive; CHT PAM: inactive; CHT inh: -12.8; H9c2 TAG inh: inactive; CHT block conf: 0.2%; HEK293 CHT ctr: inactive

Results for CCOC(=O)c1ccc(NC(=S)Nc2ccccc2N)cc1 ?
beta cell repl: inactive; CHT PAM: inactive; CHT inh: inactive

Results for CCN(CCCNC(=O)C1CCN(C(=O)c2cc3sccc3n2C)CC1)Cc1ccccc1 ?
beta cell repl: inactive; CHT PAM: inactive; CHT inh: inactive
